Experimental data reported in PubChem BioAssay AID1159580 (chemical genetic matrix, 2015).
Several values for one entry are separate records, joined by “and”; a condition that tells them apart may be missing. Identical values can stand only once. In all, about 5,500 compounds went through this assay and about 2,000 (36%) were called active. About 18% were inconclusive and are not listed. Rule as the data show it: active = normalized growth mostly below about 0.91 (no sharp cut-off); inconclusive = no clear call, values can overlap the other calls; inactive = mostly above about 0.92. This is one part of the list.

Assay: chemical genetic growth profiling, strain panel (AID 1159580);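 also: tested at 20 µM; growth read once vehicle control cultures reached saturation at 30 °C; 1 = growth at the plate median or of vehicle wells; lower values mean less growth of the strain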
Conditions: growth OD

Measured: normalized growth

CN(C)CCC(c1ccc(Br)cc1)c1ccccn1 (centres undefined)
inactive: S. cerevisiae deletion strains, locus YKL009W, strain mrt4, active compounds read low 0.99 | S. cerevisiae deletion strains, locus YKL068W, active compounds read low 1.01 | S. cerevisiae deletion strains, locus YKL085W, strain MDH1 (second series), active compounds read low 1.02 | S. cerevisiae deletion strains, locus YKL085W, strain MDH1, active compounds read low 1.02 | S. cerevisiae deletion strains, locus YKL160W, strain elf1, active compounds read low 0.981 | S. cerevisiae deletion strains, locus YKL190W, strain CNB1, active compounds read low 0.995 | S. cerevisiae deletion strains, locus YKR001C, strain vps1, active compounds read low 0.964 | S. cerevisiae deletion strains, locus YKR026C, strain gcn3, active compounds read low 0.986 | S. cerevisiae deletion strains, locus YLL001W, strain dnm1, active compounds read low 0.998 | S. cerevisiae deletion strains, locus YLL026W, active compounds read low 0.987 | S. cerevisiae deletion strains, locus YLL041C, strain sdh2, active compounds read low 0.981 | S. cerevisiae deletion strains, locus YLR027C, strain aat2, active compounds read low 0.99 | S. cerevisiae deletion strains, locus YLR039C, strain RIC1, active compounds read low 0.999 | S. cerevisiae deletion strains, locus YLR058C, strain SHM2, active compounds read low 0.991 | S. cerevisiae deletion strains, locus YLR102C, strain apc9, active compounds read low 0.992 | S. cerevisiae deletion strains, locus YLR113W, strain HOG1, active compounds read low 1.01 | S. cerevisiae deletion strains, locus YLR221C, strain rsa3, active compounds read low 0.999 | S. cerevisiae deletion strains, locus YLR258W, strain gsy2, active compounds read low 0.969 | S. cerevisiae deletion strains, locus YLR262C, strain YPT6 (second series), active compounds read low 0.999 | S. cerevisiae deletion strains, locus YLR262C, strain YPT6, active compounds read low 1.03 | S. cerevisiae deletion strains, locus YLR268W, strain sec22, active compounds read low 0.956 | S. cerevisiae deletion strains, locus YLR320W, strain mms22, active compounds read low 1.03 | S. cerevisiae deletion strains, locus YLR330W, strain CHS5, active compounds read low 0.992 | S. cerevisiae deletion strains, locus YLR342W, strain FKS1 (second series), active compounds read low 0.985 | S. cerevisiae deletion strains, locus YLR342W, strain FKS1, active compounds read low 0.986 | S. cerevisiae deletion strains, locus YLR357W, strain rsc2, active compounds read low 0.972 | S. cerevisiae deletion strains, locus YLR370C, strain arc18, active compounds read low 0.982 | S. cerevisiae deletion strains, locus YLR371W, strain rom2, active compounds read low 0.989 | S. cerevisiae deletion strains, locus YLR384C, strain iki3, active compounds read low 0.989 | S. cerevisiae deletion strains, locus YLR418C, strain cdc73, active compounds read low 0.95 | S. cerevisiae deletion strains, locus YML016C, strain PPZ1, active compounds read low 0.986 | S. cerevisiae deletion strains, locus YML032C, strain rad52, active compounds read low 0.966 | S. cerevisiae deletion strains, locus YML120C, strain ndi1, active compounds read low 0.981 | S. cerevisiae deletion strains, locus YML124C, strain tub3, active compounds read low 0.987 | S. cerevisiae deletion strains, locus YMR058W, strain fet3, active compounds read low 1.01 | S. cerevisiae deletion strains, locus YMR078C, strain ctf18, active compounds read low 0.974 | S. cerevisiae deletion strains, locus YMR125W, strain sto1, active compounds read low 0.936 | S. cerevisiae deletion strains, locus YMR129W, active compounds read low 0.982 | S. cerevisiae deletion strains, locus YMR205C, strain PFK2, active compounds read low 0.997 | S. cerevisiae deletion strains, locus YMR223W, strain ubp8, active compounds read low 1.01 | S. cerevisiae deletion strains, locus YMR231W, strain pep5, active compounds read low 0.978 | S. cerevisiae deletion strains, locus YMR263W, strain SAP30, active compounds read low 0.976 | S. cerevisiae deletion strains, locus YMR307W, strain GAS1, active compounds read low 1.01 | S. cerevisiae deletion strains, locus YNL067W, strain RPL9B, active compounds read low 0.977 | S. cerevisiae deletion strains, locus YNL071W, strain lat1, active compounds read low 0.98 | S. cerevisiae deletion strains, locus YNL128W, strain TEP1, active compounds read low 0.988 | S. cerevisiae deletion strains, locus YNL153C, strain GIM3, active compounds read low 0.981 | S. cerevisiae deletion strains, locus YNL175C, strain NOP13, active compounds read low 1 | S. cerevisiae deletion strains, locus YNL183C, strain NPR1, active compounds read low 0.942 | S. cerevisiae deletion strains, locus YNL197C, strain WHI3, active compounds read low 1.01 | S. cerevisiae deletion strains, locus YNL209W, strain ssb2, active compounds read low 0.993 | S. cerevisiae deletion strains, locus YNL224C, strain SQS1, active compounds read low 1 | S. cerevisiae deletion strains, locus YNL233W, strain BNI4, active compounds read low 0.988 | S. cerevisiae deletion strains, locus YNL248C, strain rpa49, active compounds read low 0.952 | S. cerevisiae deletion strains, locus YNL250W, strain rad50, active compounds read low 0.978 | S. cerevisiae deletion strains, locus YNL271C, strain bni1, active compounds read low 0.984 | S. cerevisiae deletion strains, locus YNL298W, strain CLA4, active compounds read low 0.985 | S. cerevisiae deletion strains, locus YNL307C, strain MCK1, active compounds read low 0.989 | S. cerevisiae deletion strains, locus YNL322C, strain KRE1 (second series), active compounds read low 0.971 | S. cerevisiae deletion strains, locus YNL322C, strain KRE1, active compounds read low 0.991 and 1.02 | S. cerevisiae deletion strains, locus YNR049C, strain mso1, active compounds read low 0.968 | S. cerevisiae deletion strains, locus YNR052C, strain pop2, active compounds read low 0.989 | S. cerevisiae deletion strains, locus YOL006C, strain TOP1, active compounds read low 0.973 | S. cerevisiae deletion strains, locus YOL012C, strain htz1 0.603 | S. cerevisiae deletion strains, locus YOL147C, strain pex11, active compounds read low 0.983 | S. cerevisiae deletion strains, locus YOR001W, strain rrp6, active compounds read low 0.986 | S. cerevisiae deletion strains, locus YOR061W, strain CKA2, active compounds read low 0.99 | S. cerevisiae deletion strains, locus YOR069W, strain VPS5, active compounds read low 0.992 | S. cerevisiae deletion strains, locus YOR070C, strain gyp1, active compounds read low 0.99 | S. cerevisiae deletion strains, locus YOR080W, strain dia2, active compounds read low 0.975 | S. cerevisiae deletion strains, locus YOR083W, strain WHI5 (second series), active compounds read low 1.01 | S. cerevisiae deletion strains, locus YOR083W, strain WHI5, active compounds read low 0.928 | S. cerevisiae deletion strains, locus YOR106W, strain vam3, active compounds read low 0.966 | S. cerevisiae deletion strains, locus YOR136W, strain idh2, active compounds read low 1 | S. cerevisiae deletion strains, locus YOR144C, strain elg1, active compounds read low 0.99 | S. cerevisiae deletion strains, locus YOR184W, strain ser1, active compounds read low 0.98 | S. cerevisiae deletion strains, locus YOR231W, strain MKK1, active compounds read low 0.986 | S. cerevisiae deletion strains, locus YOR265W, strain rbl2, active compounds read low 0.99 | S. cerevisiae deletion strains, locus YOR270C, strain vph1, active compounds read low 0.981 | S. cerevisiae deletion strains, locus YOR290C, strain snf2, active compounds read low 0.97 | S. cerevisiae deletion strains, locus YOR316C, strain cot1, active compounds read low 0.987 | S. cerevisiae deletion strains, locus YPL051W, strain arl3, active compounds read low 0.991 | S. cerevisiae deletion strains, locus YPL055C, strain LGE1, active compounds read low 1 and 1.01 | S. cerevisiae deletion strains, locus YPL078C, strain atp4, active compounds read low 0.985 | S. cerevisiae deletion strains, locus YPL106C, strain sse1, active compounds read low 0.936 | S. cerevisiae deletion strains, locus YPL240C, strain hsp82, active compounds read low 0.991 | S. cerevisiae deletion strains, locus YPL241C, strain CIN2, active compounds read low 0.992 and 1.01 | S. cerevisiae deletion strains, locus YPL256C, strain CLN2, active compounds read low 0.96 | S. cerevisiae deletion strains, locus YPR119W, strain clb2, active compounds read low 0.998 | S. cerevisiae deletion strains, locus YPR141C, strain kar3, active compounds read low 0.979 | S. cerevisiae deletion strains, locus YPR163C, strain tif3, active compounds read low 0.987 | S. cerevisiae deletion strains, locus YPR167C, strain met16, active compounds read low 0.987 | S. cerevisiae deletion strains, strain wtn01, active compounds read low 0.95 | S. cerevisiae strains, strain wild type, active compounds read low 0.987
